ssDAF-12 act = activates DAF-12 receptor from parasite S. stercoralis; HEK293 ssDAF-12/GRIP1 lit1-tk-luc reporter, luminescence; % of 3 µM dafachronic acid response; activation, % at 6.8 µM; 370,000 tested, 1% active;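 active = activation above the mean over all tested compounds plus 3 SD, cut at about 0.9% in these data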;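 note: 0% = DMSO-only wells and 100% = 3 µM delta7-dafachronic acid wells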
SMARCA2 act = increases SMARCA2 function in MMTV reporter cells; MG213 cells, MMTV-luciferase reporter, dexamethasone, overnight; activation, % at 9.1 µM; 370,000 tested, 1% active; AID 652017; in the data active = activation above about 7.8%;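 note: 0% = vehicle wells and 100% = reference activator wells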
hgDAF-12 ag = activates the H. glycines DAF-12 receptor ligand-binding domain | HEK293 GAL4-hgDAF12 UAS-luciferase reporter, agonist luminescence; normalized to butyrate control | activation, % at 6.8 µM | 370,000 tested, 1.8% active;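 active = activation above a cutoff set at the mean of all screened compounds plus 3 SD, cut at about 10% in these data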;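 note: 0% = DMSO wells and 100% = sodium butyrate wells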
hcDAF12 agonist = H. contortus DAF-12 activation, primary screen. 370,000 tested, 1.4% active. activation, % at 6.8 µM. HEK293 hcDAF-12 lit1-tk-luc reporter, luminescence; 0% DMSO, 100% Δ7-dafachronic acid;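 active = activation above the mean of all tested compounds plus 3 SD, cut at about 5.5% in these data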;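 note: 100% = response to 3 µM Δ7-dafachronic acid high control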
DAX1 inh-1 = inhibitors of human orphan nuclear receptor DAX1 (NR0B1) | HEK293 Gal4-DAX1 luciferase reporter, luminescence | inhibition, % at 6.75 µM | 340,000 tested, 0.99% active | AID 504766;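 active = inhibition above the mean over all tested compounds plus 3 SD, cut at about 4.2% in these data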;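 note: 0% = DAX1-transfected cells with DMSO and 100% = empty-vector control cells with DMSO; inhibition shows as a rise in luminescence from relieved DAX1 repression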
Target sequence (P51843 207-470 limits assumed): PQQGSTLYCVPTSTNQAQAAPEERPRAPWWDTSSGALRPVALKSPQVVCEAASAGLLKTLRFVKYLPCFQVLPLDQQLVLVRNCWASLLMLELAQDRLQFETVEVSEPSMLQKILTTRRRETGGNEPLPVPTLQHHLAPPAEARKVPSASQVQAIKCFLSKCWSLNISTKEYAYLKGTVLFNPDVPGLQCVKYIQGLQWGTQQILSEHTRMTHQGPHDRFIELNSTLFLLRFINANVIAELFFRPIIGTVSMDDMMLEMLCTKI
DAX1 inh-2 = blocks DAX1 repression of SF-1 activated StAR promoter | HEK293T StAR-luciferase reporter, SF-1/DAX-1 repression relief | inhibition, % at 6.8 µM | 370,000 tested, 1.1% active | AID 652010;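 active = inhibition above the mean over all tested compounds plus 3 SD, cut at about 3.6% in these data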;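 note: 0% = DAX-1 cells with DMSO and 100% = cells lacking DAX-1 with DMSO; higher inhibition means more luminescence from relief of DAX-1 repression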
LXRb hcDAF ctr = counter-screen for hcDAF-12 agonists: agonists of human LXR-beta; activation, % at 6.8 µM; 3,400 tested, under 10 active; shares compounds with hcDAF12 agonist; HEK293 Gal4-LXR tk-luc reporter, luminescence, 24 h; normalized: DMSO 0%, positive control 100%; AID 743027;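 active = mean percent activation of the reporter above a cutoff set as the average over tested compounds plus their standard deviation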
hcDAF12 conf = hcDAF-12 agonism, confirmation assay; shares compounds with hcDAF12 agonist; HEK293 hcDAF-12 lit1-tk-luc reporter, luminescence; % of Δ7-dafachronic acid response; activation, % at 6.8 µM; 3,400 tested, 61% active;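 active = mean activation across triplicate tests above the threshold derived from the earlier primary screen, cut at about 5.5% in these data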;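 note: 0% = DMSO only wells and 100% = 3 µM Δ7-dafachronic acid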
The depositor's hits bear a star. Most compounds without a hit are left out; they make up all but 4.8% or so of the library.

Results for Cc1nnc(NC(=O)c2oc3c(ccc4ccccc43)c2C)s1 ?
ssDAF-12 act: 0; SMARCA2 act: 0; hgDAF-12 ag: 4; hcDAF12 agonist: 5; DAX1 inh-1: 0; DAX1 inh-2: 0

What do the screens show for `Cc1cc2c(cc1C)C(c1cccc(F)c1)CC(=O)N2` (stereo not given)?
ssDAF-12 act: -1; SMARCA2 act: -1; hgDAF-12 ag: -2; hcDAF12 agonist: -1; DAX1 inh-1: 0; DAX1 inh-2: -1

What do the screens show for `COC(=O)c1ccccc1CC1SC(N)=NC1=O` (stereo not given)?
ssDAF-12 act: -2; SMARCA2 act: -1; hgDAF-12 ag: 3; hcDAF12 agonist: -3; DAX1 inh-1: 1; DAX1 inh-2: 0

What do the screens show for `O=C(Nc1cc(C(F)(F)F)ccc1N1CCCCC1)c1ccco1`?
ssDAF-12 act: 0; SMARCA2 act: 1; hgDAF-12 ag: 0; hcDAF12 agonist: -1; DAX1 inh-1: -1; DAX1 inh-2: 0

How did O=[N+]([O-])c1cccc2ccc(/C=C/c3ccc(C(F)(F)F)cc3)nc12 do in these assays?
ssDAF-12 act: 0; SMARCA2 act: -1; hgDAF-12 ag: 2; hcDAF12 agonist: 7.6*; DAX1 inh-1: 0; DAX1 inh-2: 0; LXRb hcDAF ctr: 0; hcDAF12 conf: 2

Results for O=C(NCC1(N2CCOCC2)CCCCC1)c1cccc(S(=O)(=O)Nc2ccc(F)cc2)c1 ?
ssDAF-12 act: -1; SMARCA2 act: -1; hgDAF-12 ag: 1; hcDAF12 agonist: -1; DAX1 inh-1: 1; DAX1 inh-2: 0

Results for O=C(Nc1cccc(-c2nn[nH]n2)c1)c1ccc(Br)s1 ?
ssDAF-12 act: -1; SMARCA2 act: 0; hgDAF-12 ag: 2; hcDAF12 agonist: 0; DAX1 inh-1: 0; DAX1 inh-2: 1

Results for O=C(Oc1ccccc1/C=C\C(=O)c1cc2ccccc2o1)c1cccc(F)c1 ?
ssDAF-12 act: 0; SMARCA2 act: 3; hgDAF-12 ag: 10; hcDAF12 agonist: 11*; DAX1 inh-1: 3; DAX1 inh-2: 0; LXRb hcDAF ctr: 1; hcDAF12 conf: 7.2*

What do the screens show for `Cc1ccc2c(c1)Oc1ccc(NC(=O)CCl)cc1C(=O)N2`?
ssDAF-12 act: -1; SMARCA2 act: -7; hgDAF-12 ag: -12; hcDAF12 agonist: -6; DAX1 inh-1: -4; DAX1 inh-2: -4

Results for CN(/N=C/c1ccc2c(c1)OCO2)c1ccccc1 ?
ssDAF-12 act: 0; SMARCA2 act: 3; hgDAF-12 ag: 11*; hcDAF12 agonist: 9.1*; DAX1 inh-1: 1; DAX1 inh-2: 3; LXRb hcDAF ctr: 1; hcDAF12 conf: 4

What do the screens show for `CC1(C)CC2(CCO1)OC(=O)CC2C(=O)Nc1ccc(Br)cc1` (stereo not given)?
ssDAF-12 act: -2; SMARCA2 act: 2; hgDAF-12 ag: -2; hcDAF12 agonist: 1; DAX1 inh-1: 1; DAX1 inh-2: 0

What do the screens show for `Cn1cc(C(=O)N/N=C/C(Br)=C/c2ccccc2)ccc1=O`?
ssDAF-12 act: -1; SMARCA2 act: -1; hgDAF-12 ag: -1; hcDAF12 agonist: 7.6*; DAX1 inh-1: 0; DAX1 inh-2: -1; LXRb hcDAF ctr: 0; hcDAF12 conf: 3

Results for O=C(CSc1nnc2ccccn12)N1CCc2ccccc21 ?
ssDAF-12 act: 0; SMARCA2 act: 5; hgDAF-12 ag: 13*; hcDAF12 agonist: 7.3*; DAX1 inh-1: 2; DAX1 inh-2: 3; LXRb hcDAF ctr: 1; hcDAF12 conf: 5.7*

What do the screens show for `CCC(C)c1ccccc1NC(=O)CN(C)CCOc1ccc(Cl)cc1` (stereo not given)?
ssDAF-12 act: -1; SMARCA2 act: -2; hgDAF-12 ag: 1; hcDAF12 agonist: 9.2*; DAX1 inh-1: 0; DAX1 inh-2: 0; LXRb hcDAF ctr: 0; hcDAF12 conf: 0

Results for CC1CCc2nc(/C(C#N)=C/c3cccnc3)sc2C1 (stereo not given) ?
ssDAF-12 act: 0; SMARCA2 act: 5; hgDAF-12 ag: 13*; hcDAF12 agonist: 7.1*; DAX1 inh-1: 6.4*; DAX1 inh-2: 3.8*; LXRb hcDAF ctr: 1; hcDAF12 conf: 5

How did CC(=O)Oc1c(Br)cc(N(C(C)=O)S(=O)(=O)c2ccccc2)c2ccccc12 do in these assays?
ssDAF-12 act: 0; SMARCA2 act: 3; hgDAF-12 ag: 0; hcDAF12 agonist: 12*; DAX1 inh-1: -1; DAX1 inh-2: -2; LXRb hcDAF ctr: 0; hcDAF12 conf: 2

How did Cc1ccc(S(=O)(=O)N2CCOCC2)cc1C(=O)Nc1nc2ccccc2[nH]1 do in these assays?
ssDAF-12 act: 0; SMARCA2 act: 1; hgDAF-12 ag: 3; hcDAF12 agonist: 7.9*; DAX1 inh-1: 0; DAX1 inh-2: 2; LXRb hcDAF ctr: 0; hcDAF12 conf: 5

Results for Cc1c(Cl)cnc(NC(=O)COC(=O)CCS(=O)(=O)c2ccccc2)c1Cl ?
ssDAF-12 act: -1; SMARCA2 act: 0; hgDAF-12 ag: 0; hcDAF12 agonist: 1; DAX1 inh-1: 0; DAX1 inh-2: -1

Results for CC(C)CNC(=S)NC1CC2CCC(C1)N2Cc1ccccc1 (stereo not given) ?
ssDAF-12 act: -1; SMARCA2 act: -2; hgDAF-12 ag: 2; hcDAF12 agonist: 6.8*; DAX1 inh-1: -1; DAX1 inh-2: 1; LXRb hcDAF ctr: 0; hcDAF12 conf: 2

How did Cc1ccc(NC(=O)Nc2cccc(C)n2)cc1 do in these assays?
ssDAF-12 act: 1.4*; SMARCA2 act: 6; hgDAF-12 ag: 9; hcDAF12 agonist: 14*; DAX1 inh-1: 2; DAX1 inh-2: 1; LXRb hcDAF ctr: 1; hcDAF12 conf: 12*

Results for N/C(=N\OC(=O)c1ccc(Cl)cc1Cl)c1ccccc1 ?
ssDAF-12 act: 0; SMARCA2 act: 3; hgDAF-12 ag: 10; hcDAF12 agonist: 7.3*; DAX1 inh-1: 2; DAX1 inh-2: 2; LXRb hcDAF ctr: 2; hcDAF12 conf: 25*

Results for CC(=C/c1ccccc1)/C=N/n1c(-c2ccncc2)n[nH]c1=S ?
ssDAF-12 act: -2; SMARCA2 act: -5; hgDAF-12 ag: 1; hcDAF12 agonist: -2; DAX1 inh-1: -1; DAX1 inh-2: 0

Results for CN(C(=O)c1ccccc1)c1nc2ccccc2s1 ?
ssDAF-12 act: 0; SMARCA2 act: 2; hgDAF-12 ag: 13*; hcDAF12 agonist: 6.8*; DAX1 inh-1: 0; DAX1 inh-2: 2; LXRb hcDAF ctr: 1; hcDAF12 conf: 6.2*

What do the screens show for `CC(=O)/C(=N\Nc1ccccc1)Sc1nncn1C`?
ssDAF-12 act: 0; SMARCA2 act: 2; hgDAF-12 ag: 2; hcDAF12 agonist: 8.4*; DAX1 inh-1: 1; DAX1 inh-2: 0; LXRb hcDAF ctr: 0; hcDAF12 conf: 3

Screening data (PubChem)
